Assay outcomes as filed in PubChem.
aSyn UTR act = Activators via SNCA 5'UTR binding, MLPCN. alpha-synuclein 5'UTR reporter, activators screen. activity score, % (tested at 7.5 µM), hits read low. 300,000 tested, 7.1% active; in the data active = activity score below about -60%
An asterisk follows results filed as active. Not all results are given here.

SMILES	aSyn UTR act
Cc1nc(-c2ccc(NC(=O)c3ccc(Br)o3)cc2)cs1	-174.9*
CN(C)c1ccc(P(=O)(Nc2ccccc2)N2CCOCC2)c(NC(=O)c2cccs2)c1 (stereo unspecified)	-99.9*
O=C(Nc1nnc(CCc2ccccc2)s1)c1cccs1	-79.8*
O=C(O)c1ccc(-c2nc(-c3ccccc3)cs2)cc1	-140.3*
c1ccc2c(Nc3nnc(-c4ccncc4)s3)cccc2c1	-186.2*
Cc1cc(C(=O)N/N=C/c2ccccc2)c(C)o1	-69.9*
CCOCCCn1c(SCc2nc3ccccc3s2)nc2ccccc2c1=O	-77.6*
CNC(=O)c1ccc(-c2ccc(Cl)c(Cl)c2)s1	-94.2*
Cn1cc(SCC(=O)Nc2nccs2)c2ccccc21	-165.1*
Cc1ccc2c3c([nH]c2c1C)-c1nonc1CC3	-107.3*
O=C(COc1ccc(/C=N/NC(=O)c2cc3ccccc3o2)cc1Cl)Nc1ccccc1	100.8
CCOC(=O)c1c(C)c(C(=O)O)n(C)c1C	32.2
O=C(Nc1nnc(C2CC2)s1)c1cc(-c2ccccc2)nn1-c1ccccc1	-94.5*
CC(C)(C)C(=O)O/N=C(\N)COc1cccc(Cl)c1	-124.8*
CCCc1ccc(OC(=O)c2ccc(O)cc2Cl)cc1	-62.6*
O=C(N=c1nc2ccccn2s1)c1ccccc1	-180.2*
COc1ccc(Nc2nc(-c3c[nH]c4ccccc34)cs2)cc1	-255.3*
COc1ccc(Br)cc1CNC(=O)C1CCN(C(=O)N(C)C)CC1	77.6
O=[N+]([O-])c1ccc(O)c(/C=N/n2cnc3ccccc32)c1	-67.0*
CCc1nnc(NC(=O)c2ccc(NC(=O)C(C)C)cc2)s1	-100.6*
Cc1ccc(-c2nc3ncccn3c2Nc2ccc3c(c2)OCCO3)cc1	-64.0*
CCOc1ccc2nc(N3CCOCC3)nc(C)c2c1	-178.1*
Cc1cc(OCc2cn3cccnc3n2)ccc1Cl	-127.2*
COc1ccc2c(c1OC)C(=O)N1c3ccccc3C(=O)N(c3ccccc3F)C21 (stereo unspecified)	60.6
CCOC(=O)c1ccc(NCc2ccc(N(C)C)cc2)cc1	-87.0*
SMILES	aSyn UTR act
O=C(Nc1ccccc1)Nc1ccc2snnc2c1	-147.4*
O=C(Nc1ccc2c3c(cccc13)CC2)c1ccc(Br)o1	-76.3*
Cc1cc(C(=O)NC2CCC(C)CC2)c(C)o1 (stereo unspecified)	-109.5*
COc1ccc(NC(=O)c2coc(C)c2)cc1	-115.2*
CCOC(=O)c1c(C)oc2c1c(C(c1cccnc1)N1CCOCC1)c(O)c1ccccc12 (stereo unspecified)	-245.3*
Cc1nn(-c2ccc(Cl)cc2)c(=O)c2ccccc12	-84.9*
O=C(Nc1nc(=O)c2ccccc2s1)c1ccc(F)cc1	-264.2*
Nc1ccc(-c2cc(N)n(-c3ccccc3)n2)cc1	-103.9*
Cn1cnnc1SCC(=O)Nc1ccc2nc(SCc3ccccc3Cl)sc2c1	-101.2*
COCCNc1c(-c2ccc(O)cc2)nc2ccc(Cl)cn12	-69.0*
Cc1cc(NC(=O)CSc2nc3ccccc3cc2C#N)no1	-158.2*
Cc1cc(-c2ccccc2)nc(Cl)c1C#N	-79.6*
O=C(c1cc2cc3ccc(Cl)cc3nc2o1)N1CCCCCC1	-94.8*
C/C(=N\O)c1sc(-c2ccccc2)nc1C	-139.6*
Cc1ccc2[nH]c(-c3cccc(F)c3)cc(=O)c2c1	81.0
CC(=O)Nc1nc(-c2ccc3ccccc3c2)cs1	-143.1*
CCCn1c(N2CCN(CC(=O)c3c(C)n(C)c4ccc(OC)cc34)CC2)nc2c1c(=O)[nH]c(=O)n2C	62.6
CN(CCC#N)C(=O)CSc1ncnc2sc(-c3ccccc3)cc12	-106.1*
Cc1ccc(S(=O)(=O)Nc2cc(Cl)c(O)c3ncccc23)cc1	77.2
CC(=O)Nc1c(C(=O)Nc2ccc3c(c2)OCO3)oc2ccccc12	-87.6*
Nc1ccc(C(=O)c2ccc3c(c2)OCCO3)cc1N	-166.2*
COc1ccc(N=C2C(=Nc3ccc(OC)cc3)N(c3ccccc3)C(=S)N2C(=O)c2ccc(Cl)cc2)cc1	-200.4*
Cc1ccc(NC(=O)CSc2ncc(-c3ccccc3)n2C(=O)c2ccccc2)cc1	-64.3*
CC(C)CCNC(=O)c1cc2c(=O)n3ccccc3nc2s1	-146.0*
c1ccc(Cn2cc(CSc3ccccc3)nn2)cc1	-137.1*
SMILES	aSyn UTR act
Cc1ccc2nc(-c3ccccc3O)c(Nc3ccc4c(c3)OCCO4)n2c1	-64.7*
COc1ccc(-c2nnc(SCc3ccccc3)n2N)cc1	-142.4*
CC(Cc1ccccc1)NC(=O)c1ccc([N+](=O)[O-])cc1 (stereo unspecified)	-89.8*
CNC(=O)c1ccc(NC(=O)Nc2ccccc2)cc1	-71.1*
Cc1csc(NC(=O)Cc2ccccc2Cl)n1	-98.6*
CC1(C)Cc2nc3nc(SCC(=O)Nc4ccccc4)nc(N)c3cc2CO1	-67.5*
C/C(=N\NC(=O)c1ccc(C)cc1)c1c(C)[nH]n(-c2ccccc2)c1=O	66.8
N#C/C(=C(/O)c1ccc(F)cc1)c1nc2ccccc2s1	-136.0*
Cc1ccc2nc(-c3ccc(NC(=O)CSc4ccccc4)cc3)[nH]c2c1	-97.7*
COc1ccc(Cc2nc(-c3ccc(NC(=O)c4cccnc4)cc3)no2)cc1	75.1
O=C(COn1nnc2ccccc21)NCC1CCCCC1	-78.1*
N#Cc1cc(C#N)c(N2CCN(c3ccccn3)CC2)nc1N	-203.7*
O=C(Nc1nc(-c2cccs2)cs1)c1ccc(S(=O)(=O)N2CCCC2)cc1	-95.7*
C/C(CC(=O)Nc1ccc(Cl)cc1C(F)(F)F)=N\NC(=O)c1cccs1	-106.2*
CCSc1nnc(NC(=O)c2ccccn2)s1	66.7
CCOc1ccc(NC(=O)Nc2cccc(C(=O)O)c2)cc1	107.7
COc1ccccc1C(=O)N/N=C(\C)c1ccc(NC(=O)Cc2ccccc2)cc1	-104.3*
Clc1ccccc1Cn1nnc2c(N3CCOCC3)nc(C3CC3)nc21	54.6
O=C(Nc1ccc2c(c1)OCO2)N1CCN(S(=O)(=O)c2ccc(Cl)cc2)CC1	-67.8*
N#CC1=C(N)N2C(=C(C#N)C1c1cccc(Br)c1)Nc1ccccc12 (stereo unspecified)	59.6
CCCc1cc(C(=O)NCC(C)C)no1	-105.6*
C/C(=N\NC(=O)OC(C)(C)C)c1ccccc1Br	-84.4*
CC(C)(CNC(=O)c1ccc(-c2ccccc2Cl)o1)N1CCOCC1	-123.7*
Clc1ccc(-c2csc(N3CCCCCC3)n2)cc1	-85.3*
Cc1cnc(NC(=O)CSc2ccccc2)s1	-108.4*
SMILES	aSyn UTR act
Nc1cccc(C(=O)OCC(=O)c2ccccc2)c1	-85.6*
Cc1nc2ccc(NC(=O)c3ccccc3)cc2s1	-106.3*
O=[N+]([O-])c1cccc(-c2nc(-c3ccccc3)no2)c1	-133.9*
Cn1ccsc1=NC(=O)c1cccc(OC(F)F)c1	-127.9*
Cc1cc(NC(=O)c2oc3ccccc3c2C)ccc1-n1cnnn1	-123.6*
CC(C)OC(=O)/C(C#N)=C/c1ccc(-c2ccc(SC(F)F)cc2)o1	-88.4*
Cc1cc([N+](=O)[O-])ccc1NC(=O)/C=C/c1cccs1	-157.6*
Cc1occc1C(=O)N/N=C/C(Br)=C\c1ccccc1	-108.0*
CC(=O)N(c1nnc(-c2ccc(C)cc2)s1)C1CCCC1	-83.1*
Cc1ccc(CNC(=O)C2(S(=O)(=O)c3ccccc3)CC=CC2)cc1	-113.7*
Cc1cc(C)c2nc(NC(=O)c3cc(C)on3)sc2c1	-89.5*
